HCV inhibitor: HCV inhibition; Huh7.5.1 HCVcc-Cre infection, luciferase reporter, 44 h; Potency, µM (highest dose often 41.8 µM), actives largely listed as inhibitors; 3.4% of 340,000 active; active means well fitted inhibition curve with a large enough effect; inconclusive means small, poorly fitted or top-dose-only effect, or another doubt; inactive means no such curve, though single readings can be large or run the other way
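Infectious HCV cell culture screen: compound-treated cells (1,000/well, pre-plated 4 h) are infected with HCVcc-Cre at roughly 0.5 moi and grown 44 h. Infection is quantified by luciferase signal after 15 min substrate incubation at room temperature.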
VACV Venus inh: vaccinia inhibition (Venus reporter). Potency, µM (highest dose often 36.5 µM), hits mostly inhibitors. Vaccinia virus Venus reporter expression, fluorescence. 0.46% of 330,000 active; calls by dose curve; tested in A549 cells; further: nearly all actives have a fitted effect of over 30% in size
FMDV inh: antivirals against foot and mouth disease virus; Potency, µM (titrated, usually from 57.9 µM), usual class: inhibitors; 1.2% of 410,000 active; FMDV antiviral cell-based qHTS; AID 1159524; calls by dose curve; tested in HEK293T cells; further: read-out not given here; nearly all actives have a fitted effect of over 45% in size
Vaccinia mCherry: vaccinia inhibition (mCherry reporter) | Vaccinia virus mCherry reporter infection, fluorescence | AID 720579 | Potency, µM (highest dose often 36.5 µM), most hits filed as inhibitors | 0.63% of 310,000 active; calls by dose curve; tested in A549 cells; further: nearly all actives have a fitted effect of over 35% in size
HCMV antiviral: blocks human cytomegalovirus replication | activity change, negative = inhibition, % at 57.5 µM | AID 1259415 | HFF cells, HCMV-luciferase reporter, 72 h; active compounds read low | 4.5% of 410,000 active; in the data active means activity change below about -60%; inconclusive means no clear call, values can overlap the other calls; inactive means above about -39%
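Two compound doses tested in HFFs infected with HCMV-luciferase, MOI 1 PFU/cell, 72 h at 37C. Lysate luminescence read with OneGlo; data normalized against buffer-only and 10uM Salinomycin inhibitor controls.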
Hits are given with their value; i = inactive; ? = inconclusive; nt = no result shown. In the library only some 7.3% were active in any assay of this set; here they are far more common.

SMILES | HCV inhibitor | VACV Venus inh | FMDV inh | Vaccinia mCherry | HCMV antiviral
OCCNCc1cc(Br)ccc1OCc1ccc(Cl)cc1 | ? | i | ? | i | i
COc1cc2c(cc1NC(=O)Nc1ccccc1)oc1ccccc12 | 5µM | ? | ? | nt | i
CS(=O)(=O)c1ccc(Nc2cc3c(cn2)cc(-c2ccccc2)n3Cc2ccccc2)cc1 | nt | nt | nt | nt | i
CC(C)C[C@@H](CN1CCC[C@H]1CN1C(=O)C(=O)NC[C@@H]1Cc1ccccc1)N1C[C@H](Cc2ccccc2)N(CC2CCCCCC2)C(=O)C1=O | nt | ? | i | ? | i
CC(=O)N1c2ccccc2Oc2cc3ccccc3cc21 | i | i | i | i | i
N#C/C(=N\Nc1ccc([N+](=O)[O-])cc1)C(N)=S | 10µM | i | i | i | -95
CCC(c1nnnn1C(C)(C)C)N1CCN(Cc2ccccc2OC)CC1 (centres undefined) | i | nt | i | nt | -72
COc1ccccc1N(CC(=O)NCCSCc1ccccc1)S(=O)(=O)c1ccccc1 | nt | ? | ? | i | -73
Cc1cc(C)cc(NC(=O)Cn2c(=O)n(-c3cc(C)cc(C)c3)c(=O)c3oc4ccccc4c32)c1 | nt | i | i | i | -60.7
CC12CCC(=O)N1C(C(=O)Nc1cc(C(F)(F)F)ccc1N1CCOCC1)CS2 (centres undefined) | 8.9µM | i | i | i | i
O=C(Nc1ccc(NC(=S)NC(=O)c2ccccc2Cl)cc1)c1cccc(Cl)c1 | 25.1µM | i | i | nt | i
COc1ccc(NC(=O)c2ccco2)cc1NC(=O)COc1ccc(C)cc1C | nt | ? | ? | i | -66
Cc1cccc(CNC(=O)Cc2csc3ccccc23)c1 | nt | i | i | i | i
COc1ccc(CN2CCCC(n3cc(C(=O)N4CCCCC4)nn3)C2)cc1OC (centres undefined) | nt | i | i | i | nt
COc1ccc(-c2sc3ccc(OC)cc3c2C#CCCO)cc1 | ? | ? | i | i | nt
Cc1ccccc1NC(=O)C1CCN(c2cc(-c3ccccc3)nc3ncnn23)CC1 | i | ? | 35µM | nt | ?
CCC1(C)Cc2c(sc3nnn(Cc4ccccc4Cl)c(=O)c23)CO1 (centres undefined) | ? | nt | i | nt | -60
CCCCCC(=O)Nc1cc(S(=O)(=O)N2CCOCC2)ccc1Oc1ccc(OCC)cc1 | i | i | i | i | ?
O=C(NCc1ccc2c(c1)OCO2)c1ccc2c(c1)N(Cc1c(F)cccc1Cl)C(=O)CS2 | ? | i | i | i | -78
Cc1ccc(C)c(CN2C(=O)c3ccccc3Sc3ccc(C(=O)NCc4cccs4)cc32)c1 | nt | i | i | i | -62
CCN1CCN(C(=O)c2ccc3c(c2)N(Cc2cccc(Cl)c2)C(=O)c2ccccc2S3=O)CC1 (centres undefined) | nt | i | i | i | ?
COC(=O)c1ccc(OC)c(CN2C(=O)N(c3ccc(C(C)=O)cc3)S(=O)(=O)c3ccccc32)c1 | nt | i | ? | i | ?
Cc1cc2cc(CNS(=O)(=O)c3ccc4ccccc4c3)ccc2n1C | i | i | i | i | i
CCC(=O)Nc1ccc(N2CCN(C(=O)c3ccccc3C)CC2)cc1 | ? | nt | i | nt | i
Cc1ccc(S(=O)(=O)N2CCN(CCc3ccccc3)CC2)c(C)c1 | ? | ? | ? | ? | -64.9
SMILES | HCV inhibitor | VACV Venus inh | FMDV inh | Vaccinia mCherry | HCMV antiviral
O=[N+]([O-])c1ccc(/C=N/n2c(CO)nc3ccccc32)s1 | 10µM | 4µM | i | 5µM | -69
Clc1ccc2nnnc(-c3ccccc3)c2c1 | 4.5µM | 13µM | ? | 13µM | -102
COc1cc2c(cc1NC(=O)CSCC(=O)O)oc1ccccc12 | i | i | i | i | i
O=c1oc2ccccc2c(N2CCCC2)c1[N+](=O)[O-] | i | i | i | i | -94.1
OCCNc1c2ccccc2nc2ccccc12 | ? | ? | i | ? | -101
Cc1nc(/C(N)=N/OC(=O)c2c(-c3ccccc3Cl)noc2C)cs1 | i | i | i | i | i
O=C(NCCc1ccccc1)c1cc2ccccc2oc1=O | i | nt | i | nt | -103.0
C[C@H]1CCCCO[C@@H](CN(C)CC2CC2)[C@@H](C)CN([C@@H](C)CO)C(=O)c2cc(NS(=O)(=O)c3ccccc3)ccc2O1 | nt | nt | nt | nt | i
COCCN(C(=O)CSc1nnc(C)n1Cc1ccccc1)c1c(N)n(Cc2ccccc2)c(=O)[nH]c1=O | i | i | i | i | nt

Screening data from PubChem BioAssay.
